Laboratory results published in PubChem BioAssay.
Activity calls are given as the source filed them.

Tests used:
[1] = binders of probe aFSTL3 on microarray, primary screen, stem cell growth factor project, biochemical, small-molecule microarray, fluorescence 635/667 (AID 1064); conditions: higher = more signal;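 further: measures binding of the biotinylated anti-FSTL3 antibody to printed compounds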
[2] = binders from COS7 lysate, DM2A8 probe, primary screen, torsin A project, cell lysate, small-molecule microarray, fluorescence 635/667 (AID 1065); conditions: higher = more signal, COS7 lysate expressing mutant human TOR1A
[3] = binders of probe aFGF2 on microarray, primary screen, stem cell growth factor project, biochemical, small-molecule microarray, fluorescence 635/667 (AID 1067); conditions: higher = more signal;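 further: measures binding of biotinylated aFGF2 protein to printed compounds on slides; z-score merges feature fluorescence and signal-to-noise across triplicate slides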
[4] = binders of probe aFGF10 on microarray, primary screen, stem cell growth factor project, biochemical, small-molecule microarray, fluorescence 635/667 (AID 1071); conditions: higher = more signal;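 further: score merges 667 nm spot intensity and signal to noise from triplicate slides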
[5] = target: Neurogenic locus notch homolog protein 2 (Homo sapiens) (UniProt Q04721); assay: Notch2 binders on small-molecule microarrays, primary screen, biochemical, small-molecule microarray, 635 nm fluorescence, stem cell growth factors (AID 1073); conditions: Notch2 binding, higher = more signal
[6] = target: Pro-neuregulin-1, membrane-bound isoform (Homo sapiens) (UniProt Q02297); assay: NRG1 binders on small-molecule microarrays, primary screen, psychiatric disease protein project, biochemical, small-molecule microarray, fluorescence 635/667 (AID 1075); conditions: NRG1 binding, 635 nm fluorescence, higher = more signal;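 further: score combines 667 nm spot fluorescence with signal to noise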
[7] = tested on: Neuregulin-1 EGF-like domain; assay: binders of neuregulin-1 EGF-like domain, primary screen, biochemical, small-molecule microarray, 635 nm fluorescence (AID 1081); conditions: small-molecule microarray binding, higher = more signal;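 further: binding of the protein to compounds printed on small-molecule microarray slides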
[8] = FRG1 promoter luciferase signal modulators, primary screen, FRG1 inhibition for FSHD, cell-based, C2C12 myotubes, firefly/Renilla luciferase, luminescence (AID 1084); conditions: higher = more signal, called active from +8 up or from −8 down
[9] = binders of probe aFST on microarray, primary screen, stem cell growth factor project, biochemical, small-molecule microarray, fluorescence 635/667 (AID 1086); conditions: higher = more signal;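 further: score merges 667 nm fluorescence with signal-to-noise of each printed compound spot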
[10] = binders of probe aHhip on microarray, primary screen, stem cell growth factor project, biochemical, small-molecule microarray, fluorescence 635/667 (AID 1087); conditions: higher = more signal;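 further: score merges spot fluorescence at 667nm with spot signal to noise ratio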

Neurogenic locus notch homolog protein 2 (Homo sapiens), sequence (Q04721 whole entry, looked up, canonical isoform): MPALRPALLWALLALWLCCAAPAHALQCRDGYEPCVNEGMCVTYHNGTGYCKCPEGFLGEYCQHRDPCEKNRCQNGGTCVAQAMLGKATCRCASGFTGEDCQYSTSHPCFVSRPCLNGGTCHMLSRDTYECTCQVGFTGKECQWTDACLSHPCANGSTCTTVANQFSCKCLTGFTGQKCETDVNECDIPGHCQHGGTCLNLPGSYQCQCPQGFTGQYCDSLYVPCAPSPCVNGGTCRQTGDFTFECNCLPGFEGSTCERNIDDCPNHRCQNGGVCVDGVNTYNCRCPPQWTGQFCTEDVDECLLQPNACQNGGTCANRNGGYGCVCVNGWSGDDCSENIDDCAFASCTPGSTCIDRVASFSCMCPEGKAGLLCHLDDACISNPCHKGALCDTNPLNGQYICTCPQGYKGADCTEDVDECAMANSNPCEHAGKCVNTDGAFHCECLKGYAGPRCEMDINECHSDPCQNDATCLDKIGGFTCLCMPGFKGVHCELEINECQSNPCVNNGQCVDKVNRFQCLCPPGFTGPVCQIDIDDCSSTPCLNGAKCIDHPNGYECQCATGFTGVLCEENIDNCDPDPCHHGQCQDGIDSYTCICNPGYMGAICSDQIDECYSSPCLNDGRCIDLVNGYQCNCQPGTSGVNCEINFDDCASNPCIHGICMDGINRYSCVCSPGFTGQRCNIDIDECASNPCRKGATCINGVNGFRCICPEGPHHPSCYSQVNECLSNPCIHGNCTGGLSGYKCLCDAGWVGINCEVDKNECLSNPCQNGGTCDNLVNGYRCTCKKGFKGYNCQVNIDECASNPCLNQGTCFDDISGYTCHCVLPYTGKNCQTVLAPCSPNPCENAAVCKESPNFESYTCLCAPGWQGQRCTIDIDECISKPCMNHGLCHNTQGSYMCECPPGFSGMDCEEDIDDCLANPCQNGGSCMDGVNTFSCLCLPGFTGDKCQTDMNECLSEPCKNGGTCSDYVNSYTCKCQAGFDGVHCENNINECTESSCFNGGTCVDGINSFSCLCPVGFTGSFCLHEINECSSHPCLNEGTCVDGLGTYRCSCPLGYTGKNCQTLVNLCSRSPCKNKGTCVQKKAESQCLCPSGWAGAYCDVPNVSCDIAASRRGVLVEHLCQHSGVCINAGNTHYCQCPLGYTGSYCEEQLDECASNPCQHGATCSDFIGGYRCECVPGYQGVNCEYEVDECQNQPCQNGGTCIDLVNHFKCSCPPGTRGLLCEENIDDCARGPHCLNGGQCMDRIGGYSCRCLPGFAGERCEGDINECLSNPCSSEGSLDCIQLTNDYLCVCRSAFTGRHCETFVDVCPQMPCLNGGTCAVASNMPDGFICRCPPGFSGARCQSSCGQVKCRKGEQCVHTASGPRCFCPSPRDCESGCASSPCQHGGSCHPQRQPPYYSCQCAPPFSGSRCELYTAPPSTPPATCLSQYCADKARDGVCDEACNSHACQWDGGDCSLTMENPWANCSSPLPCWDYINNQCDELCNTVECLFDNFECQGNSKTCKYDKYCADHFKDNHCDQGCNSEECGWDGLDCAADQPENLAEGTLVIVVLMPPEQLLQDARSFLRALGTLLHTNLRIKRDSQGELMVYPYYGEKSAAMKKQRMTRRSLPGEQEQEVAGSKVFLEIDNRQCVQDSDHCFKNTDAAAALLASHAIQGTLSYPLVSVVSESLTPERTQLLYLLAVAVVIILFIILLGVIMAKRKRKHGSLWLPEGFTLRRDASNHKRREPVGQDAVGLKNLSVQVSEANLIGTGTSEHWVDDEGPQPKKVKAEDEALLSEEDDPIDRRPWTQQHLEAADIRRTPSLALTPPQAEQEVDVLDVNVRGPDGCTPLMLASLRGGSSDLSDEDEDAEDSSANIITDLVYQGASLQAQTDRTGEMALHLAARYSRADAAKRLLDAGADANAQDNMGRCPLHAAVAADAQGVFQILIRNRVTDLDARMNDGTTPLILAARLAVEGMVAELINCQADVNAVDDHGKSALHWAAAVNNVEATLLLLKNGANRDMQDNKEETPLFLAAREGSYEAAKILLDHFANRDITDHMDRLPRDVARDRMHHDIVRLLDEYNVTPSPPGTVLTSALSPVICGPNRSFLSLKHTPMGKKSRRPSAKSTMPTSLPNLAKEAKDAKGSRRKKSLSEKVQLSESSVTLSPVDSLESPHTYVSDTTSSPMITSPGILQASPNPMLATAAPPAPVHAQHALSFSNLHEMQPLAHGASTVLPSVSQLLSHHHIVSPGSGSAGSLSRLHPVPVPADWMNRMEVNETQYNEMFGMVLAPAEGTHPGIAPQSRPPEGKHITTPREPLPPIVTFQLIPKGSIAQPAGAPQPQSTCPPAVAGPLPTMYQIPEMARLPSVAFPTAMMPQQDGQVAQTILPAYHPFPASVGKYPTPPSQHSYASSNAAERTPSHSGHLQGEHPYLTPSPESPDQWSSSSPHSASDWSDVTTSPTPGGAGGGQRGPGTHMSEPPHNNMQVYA
Pro-neuregulin-1, membrane-bound isoform (Homo sapiens), sequence (Q02297 whole entry, looked up, the tested form may be a part, canonical isoform): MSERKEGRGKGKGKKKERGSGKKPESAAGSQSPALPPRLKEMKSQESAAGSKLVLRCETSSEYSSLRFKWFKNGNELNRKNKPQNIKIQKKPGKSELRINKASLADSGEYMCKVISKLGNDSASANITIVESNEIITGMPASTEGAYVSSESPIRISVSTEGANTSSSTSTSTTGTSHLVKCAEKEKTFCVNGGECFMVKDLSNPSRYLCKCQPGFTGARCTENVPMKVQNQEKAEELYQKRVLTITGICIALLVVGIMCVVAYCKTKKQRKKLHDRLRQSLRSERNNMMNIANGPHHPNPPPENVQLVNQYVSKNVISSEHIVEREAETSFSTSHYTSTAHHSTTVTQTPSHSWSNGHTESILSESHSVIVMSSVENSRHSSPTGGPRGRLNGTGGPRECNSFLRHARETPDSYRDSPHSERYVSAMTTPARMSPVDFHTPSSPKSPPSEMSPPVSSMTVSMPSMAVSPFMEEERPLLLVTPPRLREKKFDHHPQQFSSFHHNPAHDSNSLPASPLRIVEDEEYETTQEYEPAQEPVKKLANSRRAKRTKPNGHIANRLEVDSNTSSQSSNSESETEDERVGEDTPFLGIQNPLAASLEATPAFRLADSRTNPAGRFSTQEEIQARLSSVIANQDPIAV

Row | Structure (SMILES) | composite z-score [1] | composite z-score [2] | composite z-score [3] | composite z-score [4] | composite z-score [5] | composite z-score [6] | composite z-score [7] | z-score [8] | composite z-score [9] | composite z-score [10]
1 | NC(=O)NCC#Cc1ccc2c(c1)[C@]1(C(=O)N2)[C@H](c2ccc(O)cc2)N2[C@H](c3ccccc3)[C@H](c3ccccc3)OC(=O)[C@H]2[C@@H]1C(=O)N1CCCCCCC1 | 2.38 | -0.206 | 0.242 | 0.122 | 0.617 | 0.467 | 0.839 | -1.21 (inactive) | 2.31 | 0.257
2 | Cc1cc2c(nc1C)CCCN2CC(C)ON=C1[C@H]2CCn3c(=O)n(-c4ccccc4)c(=O)n3[C@H]2[C@H](O)[C@@H]2O[C@H]12 (stereo not given in full) | -0.335 | 0.533 | 0.0477 | 0.73 | 0.36 | 0.0785 | 1.1 | -0.325 (inactive) | 0.265 | -0.194
3 | CCc1cc2c(nc1CC)CCN(CCC(C)=NOC[C@@H](O)[C@H]1O[C@@H]3OC(C)(C)O[C@@H]3[C@H]1O)C2 | -0.436 | 0.273 | -0.148 | 0.0851 | 0.191 | 0.146 | 0.335 | 1.35 (inactive) | 0.0391 | -0.0088
4 | CC(C)CON=C1C[C@@H](O)[C@@H](O)[C@@H]2[C@@H]3C(=O)N(C[C@@H]4CCCO4)C(=O)[C@@H]3CC[C@H]12 | -0.549 | 0.254 | -0.116 | 0.421 | 0.595 | -0.0414 | 0.59 | -0.267 (inactive) | -0.179 | -0.406
5 | CCOC(=O)CCN1C(=O)[C@H]2[C@H]3[C@H](O)C=CC(=O)[C@@H]3CC[C@H]2C1=O | -0.619 | 0.153 | -0.108 | 0.408 | 0.25 | 0.262 | -0.0122 | -0.451 (inactive) | -0.0371 | -0.374
6 | CC(C)C[C@@H]1NC(=O)[C@H]2C[C@@H](C(=O)O)[C@@H](c3ccc(O)cc3)N2C1=O | 1.29 | 1.31 | -0.087 | -0.211 | -0.506 | 1.47 | 1.29 | 6.75 (inactive) | 0.123 | 0.613
7 | N#Cc1ccc(NN2C(C(O)c3cc(C(F)(F)F)cc(C(F)(F)F)c3)C=CC3C(=O)N(c4ccccc4)C(=O)C32)cc1 (stereo not given) | 0.0678 | 0.517 | 0.116 | 0.668 | 1.27 | 1.97 | 1.22 | 0.474 (inactive) | 0.785 | 0.357
8 | CCOC(=O)[C@H](Cc1ccccc1)NC(=O)CCC1CC(OC(=O)NCCc2ccc(F)cc2)CC2(CCCC(COC(=O)NCC(c3ccccc3)c3ccccc3)O2)O1 (stereo not given in full) | -0.183 | 0.0877 | -0.0785 | 0.627 | 0.823 | 0.852 | 0.919 | 2.14 (inactive) | 0.486 | 0.0053
9 | COC(=O)C1=CCC(c2cccc(Cl)c2)O1 (stereo not given) | 0.005 | -0.0992 | -0.0901 | 0.0994 | -0.104 | 1.25 | 0.584 | -0.912 (inactive) | -0.0195 | 0.0749
10 | CN(C)CCCNC(=O)[C@@H]1c2ccccc2C(=O)N(Cc2cc(F)cc(C(F)(F)F)c2)[C@H]1c1ccc(CO)cc1 | 1.11 | 1.01 | -0.0692 | -0.436 | 0.102 | 1.33 | 1.36 | -1.19 (inactive) | -0.186 | 0.316
11 | CC(C)c1ccc(NN2C(C(O)c3ccc4c(c3)OCO4)C=CC3C(=O)N(c4ccccc4)C(=O)C32)cc1 (stereo not given) | 0.542 | 0.461 | 0.0899 | 0.839 | 1.34 | 1.82 | 1.24 | 2.22 (inactive) | 1.07 | 0.103
12 | CC(C)[C@H](NC(=O)OC(C)(C)C)[C@@H](O)CC(=O)OC(C)(C)C | -0.273 | -0.584 | -0.116 | -0.267 | -0.756 | -0.739 | -1.18 | 0.0293 (inactive) | -0.357 | 0.0881
13 | CCCNC(=O)OC[C@H]1O[C@H](CCON=CC[C@@H]2C=C[C@H](OC(C)=O)[C@@H](COC(C)=O)O2)C=C[C@@H]1Oc1ccc(OC)cc1 | -0.458 | 0.453 | -0.112 | 0.423 | 0.605 | -0.367 | 0.576 | 0.335 (inactive) | 0.014 | -0.134
14 | CCOC(=O)CCN1C(=O)[C@H]2[C@H]3[C@H](O)[C@H](O)CC(=NNC(=O)OCc4ccc(OC)cc4)[C@@H]3CC[C@H]2C1=O | -0.468 | 0.336 | -0.15 | 0.0569 | 0.0846 | 0.863 | 0.574 | 0.455 (inactive) | 0.15 | 0.251
15 | CO[C@@H]1COC(=O)CCC[C@@H](C)[C@H](OC)COC(=O)[C@H](Cc2ccccc2)NC(=O)CC=C[C@H]1C | -0.0731 | 1.42 | -0.186 | -0.904 | -1.13 | -0.87 | -1.25 | 0.0446 (inactive) | -0.104 | -0.134
16 | COC(=O)c1c(CC[C@@H](CO)NC(=O)N[C@H](Cc2ccccc2)Cn2cc(-c3ccccc3N)nn2)oc(C(C)=O)c1C(=O)OC | 0.718 | 0.799 | 0.241 | 0.465 | 0.269 | 0.939 | 0.71 | -0.52 (inactive) | 0.914 | 0.176
17 | CCc1cc2c(nc1CC)CCN(CCC(C)=NOC[C@@H](O)COCc1ccco1)C2 | 0.394 | 2.81 | -0.105 | 0.0103 | 0.95 | -0.38 | 1.36 | 1.16 (inactive) | 2.06 | 0.382

Row | Structure (SMILES) | composite z-score [1] | composite z-score [2] | composite z-score [3] | composite z-score [4] | composite z-score [5] | composite z-score [6] | composite z-score [7] | z-score [8] | composite z-score [9] | composite z-score [10]
18 | C=CCN1C(=O)[C@]2(O[C@H](CCn3cc(CCO)nn3)[C@@H]([Si](C)(C)c3ccc(OC)cc3)[C@@H]2C)c2cc(N3CCOC3=O)ccc21 | -0.0415 | 0.0421 | -0.152 | 0.0622 | -0.447 | 1.05 | 1.18 | -3.36 (inactive) | -0.414 | -0.261
19 | CN1C(=O)C2C=CC(C(O)c3ccc(I)cc3)N(NC(=O)OC(C)(C)C)C2C1=O (stereo not given) | 0.108 | -0.0004 | 0.111 | 0.652 | 1.68 | 1.69 | 1.38 | -3.23 (inactive) | 1.18 | -0.0994
20 | CCOC(=O)CCN1C(=O)[C@H]2[C@H]3[C@H](O)[C@H](O)CC(=NOC[C@@H](O)COCc4ccco4)[C@@H]3CC[C@H]2C1=O | 0.545 | 0.457 | 0.0166 | 0.484 | -0.328 | -0.21 | 0.486 | -0.124 (inactive) | 0.356 | -0.134
21 | COCC(=C=CC[C@@H](O)c1ccccc1OCCO)CCO | -0.181 | 0.44 | 0.0201 | 0.492 | 0.375 | 0.19 | 1.27 | 0.0373 (inactive) | 0.175 | -0.0618
22 | COC(=O)CC1OC1[C@H](C)[C@@H](OC)C(C)C (stereo not given in full) | -0.243 | -0.0917 | -0.201 | 0.123 | -0.624 | -0.407 | -0.102 | 1.24 (inactive) | 0.0068 | -0.316
23 | COc1ccc(O[C@H]2C=C[C@@H](c3ccccc3)O[C@@H]2COC(=O)CCC(C)=NO[C@@H](C)c2cc(-c3c(C)cc(C)cc3C)no2)cc1 | -0.0675 | -0.499 | -0.199 | -0.522 | -1.07 | -0.524 | -1.08 | 0.0014 (inactive) | -0.666 | -0.237
24 | Cn1c(=O)n2n(c1=O)[C@H]1[C@H](O)[C@@H]3O[C@@H]3C(=NOC[C@@H](O)COCc3ccco3)[C@H]1CC2 | -0.319 | 0.614 | -0.0538 | 0.296 | 0.515 | -0.218 | 0.276 | -0.532 (inactive) | 0.0036 | 0.0373
25 | CO[C@@H]1COC(=O)CC=C[C@@H](C)COC(=O)[C@H](COCc2ccccc2)NC(=O)CC=C[C@H]1C | -0.611 | 2.32 | -0.162 | -0.903 | -0.75 | -0.698 | -0.0535 | -1.05 (inactive) | -0.268 | 0.0749
26 | CCOC(=O)[C@H](CC(C)C)NC(=O)CCC1CC(OC(=O)NCc2cccc3ccccc23)CC2(CCCC(COC(=O)NCCc3ccccc3OC)O2)O1 (stereo not given in full) | -0.414 | 0.301 | -0.108 | 0.433 | 1.14 | 0.174 | 0.882 | 0.0171 (inactive) | 0.402 | -0.134
27 | CC(C)CON=C1C[C@@H](O)[C@@H](O)[C@@H]2[C@@H]3C(=O)N(Cc4ccccc4)C(=O)[C@@H]3CC[C@@H]12 | -0.404 | 0.129 | -0.141 | 0.256 | 0.455 | -0.344 | 0.211 | 0.166 (inactive) | -0.313 | -0.199
28 | O=C1[C@H]2[C@H]3[C@H](O)[C@H](O)CC(=NO[C@@H]4O[C@H](CO)[C@@H](O)[C@H](O)[C@H]4O)[C@H]3CC[C@H]2C(=O)N1Cc1ccccc1 | -0.658 | 0.0571 | -0.116 | 0.602 | 1.4 | -0.328 | 0.0944 | 0.632 (inactive) | 0.564 | 0.199
29 | COC(=O)[C@H](C)NC(=O)CCC1CC(OC(=O)NCc2ccc3c(c2)OCO3)CC2(CCCC(COC(=O)NCCOc3ccccc3)O2)O1 (stereo not given in full) | -0.426 | 0.898 | -0.122 | 0.325 | 1.06 | 0.689 | 1.04 | -0.503 (inactive) | 0.91 | -0.479
30 | COC(=O)CC=C[C@@H](C)[C@H](OC)c1ccccc1Br | -0.297 | 1.46 | -0.0514 | 0.178 | 0.119 | -0.171 | -0.26 | 1.08 (inactive) | -0.155 | 0.275
31 | C#C[C@@H](CC)O[Si](C#Cc1ccc(Oc2ccccc2)cc1)(C(C)C)C(C)C | -0.321 | 0.438 | -0.201 | 0.247 | 0.824 | 0.108 | 0.0426 | 0.364 (inactive) | 0.168 | -0.0193
32 | COc1ccc([Si](C)(C)[C@@H]2[C@@H](CCO)O[C@]3(C(=O)N(Cc4ccc(NC(C)=O)cc4)c4ccccc43)[C@H]2C)cc1 | -0.189 | 1.05 | -0.0049 | 1.18 | 1.47 | 1.66 | 1.24 | -4.04 (inactive) | 0.17 | 0.0373
33 | COC(=O)CC=C[C@@H](C)[C@@H](C=NO[C@H](C)c1cn([C@@H]2COC[C@H]2O)nn1)OC | -0.276 | 0.563 | -0.0914 | 0.37 | 0.268 | -0.482 | 0.951 | -0.954 (inactive) | 0.0889 | 0.0024
